# Structures can show the parent of a compound that is named as a salt. ± gives the uncertainty stated by the source.
# Test system: U87
# Assay: cell viability relative to vehicle control; higher = less growth inhibition (less active)
# Conditions: 10 µM; 72 h
# 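Note: viable cell number estimated from Alamar Blue fluorescence read at 560/90, part of a single-dose primary screen of an FDA-approved drug library.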
row,SMILES,cell viability
1,O=C(O[C@H]1[C@H](Oc2ccccc2COC(=O)C2(O)C=CCCC2=O)O[C@H](CO)[C@@H](O)[C@@H]1O)c1ccccc1 (stereo partly specified),104 ± 2.2%
2,"OC[C@H]1O[C@@H](n2cnc3c(N[C@H]4CCC[C@@H]4O)ncnc32)[C@@H](O)C1O (stereo partly drawn) [Adenosine, N-(2-hydroxycyclopentyl)-, (1S-trans)- [CAS]]",110.8 ± 0.42%
3,COC(=O)C1=C(C)NC(C)=C(C(=O)OC2CCCN(Cc3ccccc3)C2)C1c1cccc([N+](=O)[O-])c1 (stereo unspecified),104 ± 1.2%
4,Cc1cccc(C)c1NC(=O)C(C)N (stereo unspecified),104 ± 2.3%
5,CN1CCN(c2nc3cc(C(F)(F)F)ccc3n3cccc23)CC1,111 ± 2%
6,CN(C)[C@@H]1C(O)=C(C(=O)NCN2CCCC2)C(=O)[C@@]2(O)C(O)=C3C(=O)c4c(O)cccc4[C@@](C)(O)[C@H]3C[C@@H]12,107 ± 2.1%
7,COCC1=C(C(=O)OC(C)OC(=O)OC(C)C)N2C(=O)[C@@H](NC(=O)/C(=N\OC)c3csc(N)n3)[C@H]2SC1 (stereo partly specified),106 ± 1.6%
8,CCCCC(=O)N(Cc1ccc(-c2ccccc2-c2nnn[nH]2)cc1)[C@H](C(=O)O)C(C)C,108 ± 3%
9,Nc1ccc(O)c(C(=O)O)c1 [5-Amino-2-hydroxy-benzoic acid],102.5 ± 0.14%
10,CN(C/C=C/C#CC(C)(C)C)Cc1cccc2ccccc12,103 ± 1.4%
11,CN1CCN(c2c(F)cc3c(=O)c(C(=O)O)cn4c3c2SCC4)CC1,99.9 ± 1.7%
12,CCN(CC)CC1CCCCN1CC(=O)N1c2ccccc2C(=O)Nc2cccnc21 (stereo unspecified),110 ± 1.9%
13,Nc1nc2ccc(OC(F)(F)F)cc2s1 [Riluzole],98.1 ± 1.5%
14,CN1[C@@H](CC(=O)c2ccccc2)CCC[C@H]1C[C@H](O)c1ccccc1,98.58 ± 0.82%
15,O=C1Nc2ccc(Cl)cc2[C@@](C#CC2CC2)(C(F)(F)F)O1,107 ± 1.1%
16,O=C1[C@H](CC[C@H](O)c2ccc(F)cc2)[C@@H](c2ccc(O)cc2)N1c1ccc(F)cc1,99.1 ± 2.4%
17,CN1CC(=O)N2[C@H](c3ccc4c(c3)OCO4)c3[nH]c4ccccc4c3C[C@@H]2C1=O,107 ± 1.3%
18,COc1cc2nc(N3CCN(C(=O)C4CCCO4)CC3)nc(N)c2cc1OC (stereo unspecified) [Terazosin],100.6 ± 0.86%

row,SMILES,cell viability
1,C[C@H](CCC(=O)O)[C@H]1CC[C@H]2[C@@H]3C(=O)C[C@@H]4CC(=O)CC[C@]4(C)[C@H]3CC(=O)[C@]12C,103.4 ± 0.82%
2,O=c1cnn([C@@H]2O[C@H](CO)[C@@H](O)[C@H]2O)c(=O)[nH]1,94.8 ± 1.9%
3,O=C(O)COCCN1CCN([C@H](c2ccccc2)c2ccc(Cl)cc2)CC1,101.2 ± 0.57%
4,Cc1ncc([N+](=O)[O-])n1CC(C)O (stereo unspecified) [1-(2-Methyl-5-nitro-imidazol-1-yl)-propan-2-ol],102.9 ± 0.98%
5,NNCCc1ccccc1,104.4 ± 0.9%
6,CNCCCC12CCC(c3ccccc31)c1ccccc12 [Maprotilline HCl],102 ± 1.5%
7,CCOC(=O)c1ncn2c1CN(C)C(=O)c1cc(F)ccc1-2,103 ± 1.8%
8,C[C@]12CC[C@@H]3c4ccc(OS(=O)(=O)O)cc4CC[C@H]3[C@@H]1CCC2=O,110.8 ± 0.43%
9,Clc1cccc(Cl)c1NC1=NCCN1,108 ± 2.8%
10,COc1cccc2c1C(=O)c1c(O)c3c(c(O)c1C2=O)C[C@@](O)(C(=O)CO)C[C@@H]3O[C@H]1C[C@H](N)[C@H](O)[C@H](C)O1,23.5 ± 4%
11,CN1CCC(=C2c3ccccc3CC(=O)c3sccc32)CC1,109 ± 3.3%
12,CO[C@H]1/C=C/O[C@@]2(C)Oc3c(C)c(O)c4c(O)c(c5c(nc6cc(C)ccn65)c4c3C2=O)NC(=O)/C(C)=C\C=C\[C@H](C)[C@H](O)[C@@H](C)[C@@H](O)[C@@H](C)[C@H](OC(C)=O)[C@@H]1C,96.1 ± 1.3%
13,C[C@H]1COc2c(C3(N)CC3)c(F)cc3c(=O)c(C(=O)O)cn1c23,101.8 ± 0.5%
14,C#C[C@]1(O)CC[C@H]2[C@@H]3[C@H](C)CC4=C(CCC(=O)C4)[C@H]3CC[C@@]21C,106 ± 2.1%
15,Cc1c(O)cccc1C(=O)N[C@@H](CSc1ccccc1)[C@H](O)CN1C[C@H]2CCCC[C@H]2C[C@H]1C(=O)NC(C)(C)C,102.1 ± 1%
16,CN(CCO)CC(O)Cn1cnc2c1c(=O)n(C)c(=O)n2C (stereo unspecified),104.3 ± 0.69%
17,CO[C@H]1/C=C/O[C@@]2(C)Oc3c(C)c(O)c4c(O)c(c(/C=N/N5CCN(C6CCCC6)CC5)c(O)c4c3C2=O)NC(=O)/C(C)=C\C=C\[C@H](C)[C@H](O)[C@@H](C)[C@@H](O)[C@@H](C)[C@H](OC(C)=O)[C@@H]1C,93.7 ± 1.3%
18,CC[C@H]1OC(=O)[C@H](C)[C@@H](O[C@H]2C[C@@](C)(OC)[C@@H](O)[C@H](C)O2)[C@H](C)[C@@H](O[C@@H]2O[C@H](C)C[C@H](N(C)C)[C@H]2O)[C@](C)(OC)C[C@@H](C)C(=O)[C@H](C)[C@@H](O)[C@]1(C)O,107 ± 1.2%

# From the supplement of paper PMC3898565
